40 compounds from PubChem BioAssay (NCI) can be followed below.

The panel holds about 79,000 compounds, 15% with a hit somewhere; the sample as a whole holds those more often. Calls of active or inactive are those of the source. Rule as the data show it: active = growth inhibition above about 70%; inactive = the rest. Where a SMILES comes first, the peptide text is derived from it. Bridges are numbered along the chain shown (N, C = ends). [ ]: non-standard residue; d: D form. The star is where a group is joined. Myristoyl = CCCCCCCCCCCCCC(=O)*; PhAc = O=C(Cc1ccccc1)*

The first assay is described as follows: NCI Yeast Anticancer Drug Screen. Data for the sgs1 mgt1 strain (AID 161).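 Also: 0% = growth of cultures given vehicle only.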 The settings on record: S. cerevisiae sgs1 mgt1 strain, at 50.0 µM, hits give high values. In outline:
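Yeast cells carrying a defined DNA-repair defect were exposed to test compounds. Growth inhibition was measured relative to vehicle-treated controls.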
As to `CC(/C=N/NC1=NCCCCN1)=N\NC1=NCCCCN1`, the growth inhibition was -15.6% (inactive).
Still for that read-out and setting: under `O=C1C(Cl)=C(Cl)C(=O)N1c1ccccc1Cl` stands 36.5% (inactive).
In the case of `O=C(O)CNCc1ccccc1`, the growth inhibition was 14.6% (inactive).
Same read-out and setting: in the case of `CCSC(N)=Nc1ccccc1` (tested in a mixture with another compound) it was 21.8% (inactive); in that of `O=C(O)CCC1(c2ccccc2)CCCCC1`, 11.6% (inactive); in that of `CCOC(=O)c1nc2ccc(OC)cc2c2c1Cc1ccccc1-2`, -22.1% (inactive).
The same measure, in the same setting: in the case of `CC(=O)c1sc(-c2nc(C)c(C(=O)/C=C\c3ccc(/C=C\C(=O)c4sc(-c5nc(C)c(C(C)=O)s5)nc4C)cc3)s2)nc1C` it was -8.7% (inactive).
Still for that read-out and setting: in the case of `CCOC(=O)CC1C(O)C(=O)N(C)C1c1ccccc1` (stereo not given) it was 1.75% (inactive); in that of `O=C([O-])[C+](C=Cc1cccc2ccccc12)C(=O)O`, 8.35% (inactive); in that of `Br/C=C\Br`, -7.45% (inactive).
Take `COc1ccc2c(c1)CCC1C2CCC2(C)C(=O)C(n3cnc4c(=S)nc[nH]c43)CC12` (stereo not given): the growth inhibition is 50% (inactive).
Same read-out and setting: under `COc1cc([N+](=O)[O-])ccc1N=Cc1cccs1` stands 34% (inactive); under `C=CCSc1nc2c(=O)n(C)c(=O)n(C)c2n1C`, -6.85% (inactive); under `c1ccc(C[P+]2(c3ccccc3)c3ccccc3-c3ccccc32)cc1`, -11.2% (inactive).
Still for that read-out and setting: in the case of `O=c1[nH]ncc(N/N=C(/C=C/c2ccc(C/C(=N/Nc3cn[nH]c(=O)c3Cl)c3ccccc3)cc2)c2ccccc2)c1Cl` it was 33.2% (inactive).
Regarding `Cc1cccc(CC(CC(=O)O)C(=O)O)c1` (stereo not given), the growth inhibition is -1.85% (inactive).
Turning to `O=C1NC(=NC2CCCCC2)C2(CCN(CCCC3(c4ccc(F)cc4)OCCO3)CC2)N1c1ccccc1`, the growth inhibition is -6.3% (inactive).
For `Cc1ccc(/C=C/C(=O)c2c([O-])on[n+]2-c2ccccc2)cc1`, the growth inhibition is 21.9% (inactive).
For `CC(C)(C)NC(=O)c1cccc(C(=O)NC(C)(C)C)n1`, the growth inhibition is -0.3% (inactive).
Same read-out and setting: in the case of `C=CCC(C(=C)C)(C(=O)OCC)C(=O)OCC` it was -32.6% (inactive).
For the compound `CC(=O)OCC(=O)C1(O)C(C)CC2C3CCC4CC(=O)CCC4(C)C3=CCC21C` (stereo not given), the growth inhibition is 0.65% (inactive).
The same measure, in the same setting: in the case of `CS(=O)(=O)OCCn1cnc2nc(NC(=O)c3ccccc3)[nH]c(=O)c21` it was -12.7% (inactive); in that of `OCc1nnn2c1CCC2`, -2.15% (inactive); in that of `O=S(=O)(c1ccccc1)N1CCCN(S(=O)(=O)c2ccccc2)CC1`, 2.15% (inactive).
In the case of `CSc1cccc(NC(=O)/C=C/C(=O)O)c1`, the growth inhibition is 16.3% (inactive).
In the case of `CCCCCCCCCCCCCC(=O)NCC(=O)NC(CO)C(=O)NC(CO)C(=O)NC(CCCCN)C(=O)NC(CO)C(=O)NC(CCCCN)C(=O)N1CCCC1C(=O)NC(CCCCN)C(=O)NC(CC(=O)O)C(N)=O` (stereo not given) (Myristoyl-GSSKSKPKD-NH2; configuration not given here), the growth inhibition was -3.9% (inactive).
Same read-out and setting: in the case of `COc1ccc(C2OC(C)C(C)O2)cc1` (stereo not given) it was -1.5% (inactive); in that of `O=C(O)c1ccc(C(=O)c2ccccc2C(=O)O)cc1C(=O)O`, -44% (inactive); in that of `O=C(Cc1ccccc1)N[C@@H]1COC(=O)[C@@H]2CCCN2C(=O)[C@@H]2CCCN2C1=O` (PhAc-[dS]-Pro-Pro; ester 1-C), -17.2% (inactive).
On the same count and under the same terms, in the case of `c1ccc(Cc2nnc3n2CCC(c2ccccc2)S3)cc1` (stereo not given) it was -10.9% (inactive).
On the same count and under the same terms, under `N#CC1CC2c3ccccc3C1([N+](=O)[O-])c1ccccc12` (stereo not given) stands 12.8% (inactive); under `COc1ccc(S(=O)Cc2cc(OC)c(OC)c(OC)c2)cc1` (stereo not given), -61.7% (inactive).
For the compound `CC(C)(C)NC(=S)N/N=C/c1ccccn1`, the growth inhibition is 90.5% (active).
Still for that read-out and setting: under `c1ccc(C(c2ccccc2)[n+]2ccccc2)cc1` stands -6.1% (inactive); under `COc1ccc2[nH]cc(C=O)c2c1`, -1.65% (inactive); under `CSc1nc(N)n2nc(C)cc2n1`, 10.2% (inactive).
On the same count and under the same terms, under `O=C(O)c1c(Br)c(Br)c(Br)c(Br)c1C(=O)Nc1ccccc1F` stands 7.55% (inactive); under `CCOC(=O)C(/C=N/C(=S)Nc1c(C)cccc1C)=C(/O)c1ccccc1`, -26.1% (inactive); under `Cc1ccc(NC(=O)CSc2nnc(Cc3ccccc3)o2)cc1`, -18.5% (inactive).
Same read-out and setting: in the case of `CC(=O)Nc1ccc(Cc2ccc3[nH]c(=O)cc(C)c3c2)cc1` it was 15.8% (inactive).

The nature of another assay: NCI Yeast Anticancer Drug Screen. Data for the cln2 rad14 strain (AID 165).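 Also: 0% = growth equal to vehicle treated cultures.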 Particulars: S. cerevisiae cln2 rad14 strain, at 50.0 µM, hits give high values. The method in brief: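 Relative to vehicle controls, growth inhibition of compound-treated cln2 rad14 yeast was recorded.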
As to `CC(/C=N/NC1=NCCCCN1)=N\NC1=NCCCCN1`, the growth inhibition was 8.8% (inactive).
The same measure, in the same setting: under `O=C1C(Cl)=C(Cl)C(=O)N1c1ccccc1Cl` stands 43.9% (inactive); under `O=C(O)CNCc1ccccc1`, -4.45% (inactive); under `CCSC(N)=Nc1ccccc1` (tested in a mixture with another compound), 13.3% (inactive).
On the same count and under the same terms, under `O=C(O)CCC1(c2ccccc2)CCCCC1` stands 10.2% (inactive).
Same read-out and setting: under `CCOC(=O)c1nc2ccc(OC)cc2c2c1Cc1ccccc1-2` stands 8.3% (inactive).
`CC(=O)c1sc(-c2nc(C)c(C(=O)/C=C\c3ccc(/C=C\C(=O)c4sc(-c5nc(C)c(C(C)=O)s5)nc4C)cc3)s2)nc1C`: the growth inhibition was -11.6% (inactive).
Regarding `CCOC(=O)CC1C(O)C(=O)N(C)C1c1ccccc1` (stereo not given), the growth inhibition was 42.3% (inactive).
As to `O=C([O-])[C+](C=Cc1cccc2ccccc12)C(=O)O`, the growth inhibition was 5.35% (inactive).
In the case of `Br/C=C\Br`, the growth inhibition was 28.6% (inactive).
Same read-out and setting: under `COc1ccc2c(c1)CCC1C2CCC2(C)C(=O)C(n3cnc4c(=S)nc[nH]c43)CC12` (stereo not given) stands 34.5% (inactive).
On the same count and under the same terms, under `COc1cc([N+](=O)[O-])ccc1N=Cc1cccs1` stands 0.25% (inactive); under `C=CCSc1nc2c(=O)n(C)c(=O)n(C)c2n1C`, -27.3% (inactive).
In the case of `c1ccc(C[P+]2(c3ccccc3)c3ccccc3-c3ccccc32)cc1`, the growth inhibition was 4.15% (inactive).
As to `O=c1[nH]ncc(N/N=C(/C=C/c2ccc(C/C(=N/Nc3cn[nH]c(=O)c3Cl)c3ccccc3)cc2)c2ccccc2)c1Cl`, the growth inhibition was -15.6% (inactive).
Regarding `Cc1cccc(CC(CC(=O)O)C(=O)O)c1` (stereo not given), the growth inhibition was 11.6% (inactive).
In the case of `O=C1NC(=NC2CCCCC2)C2(CCN(CCCC3(c4ccc(F)cc4)OCCO3)CC2)N1c1ccccc1`, the growth inhibition is 5% (inactive).
As to `Cc1ccc(/C=C/C(=O)c2c([O-])on[n+]2-c2ccccc2)cc1`, the growth inhibition is 14.9% (inactive).
Turning to `CC(C)(C)NC(=O)c1cccc(C(=O)NC(C)(C)C)n1`, the growth inhibition was -7.9% (inactive).
In the case of `C=CCC(C(=C)C)(C(=O)OCC)C(=O)OCC`, the growth inhibition was -6.8% (inactive).
As for `CC(=O)OCC(=O)C1(O)C(C)CC2C3CCC4CC(=O)CCC4(C)C3=CCC21C` (stereo not given), the growth inhibition is -2.95% (inactive).
With `CS(=O)(=O)OCCn1cnc2nc(NC(=O)c3ccccc3)[nH]c(=O)c21`, the growth inhibition was 0.55% (inactive).
Consider `OCc1nnn2c1CCC2`, for which the growth inhibition is 11.4% (inactive).
Still for that read-out and setting: under `O=S(=O)(c1ccccc1)N1CCCN(S(=O)(=O)c2ccccc2)CC1` stands 3.1% (inactive).
Regarding `CSc1cccc(NC(=O)/C=C/C(=O)O)c1`, the growth inhibition is -58.5% (inactive).
`CCCCCCCCCCCCCC(=O)NCC(=O)NC(CO)C(=O)NC(CO)C(=O)NC(CCCCN)C(=O)NC(CO)C(=O)NC(CCCCN)C(=O)N1CCCC1C(=O)NC(CCCCN)C(=O)NC(CC(=O)O)C(N)=O` (stereo not given) (Myristoyl-GSSKSKPKD-NH2; configuration not given here): the growth inhibition is 6.1% (inactive).
Turning to `COc1ccc(C2OC(C)C(C)O2)cc1` (stereo not given), the growth inhibition is -42.6% (inactive).
The same measure, in the same setting: in the case of `O=C(O)c1ccc(C(=O)c2ccccc2C(=O)O)cc1C(=O)O` it was 43.3% (inactive); in that of `O=C(Cc1ccccc1)N[C@@H]1COC(=O)[C@@H]2CCCN2C(=O)[C@@H]2CCCN2C1=O` (PhAc-[dS]-Pro-Pro; ester 1-C), 27.4% (inactive); in that of `c1ccc(Cc2nnc3n2CCC(c2ccccc2)S3)cc1` (stereo not given), 2.4% (inactive).
For the compound `N#CC1CC2c3ccccc3C1([N+](=O)[O-])c1ccccc12` (stereo not given), the growth inhibition was 43% (inactive).
Still for that read-out and setting: in the case of `COc1ccc(S(=O)Cc2cc(OC)c(OC)c(OC)c2)cc1` (stereo not given) it was -19.8% (inactive); in that of `CC(C)(C)NC(=S)N/N=C/c1ccccn1`, 88.3% (active).
Same read-out and setting: under `c1ccc(C(c2ccccc2)[n+]2ccccc2)cc1` stands -11.2% (inactive); under `COc1ccc2[nH]cc(C=O)c2c1`, 7.25% (inactive); under `CSc1nc(N)n2nc(C)cc2n1`, 6.9% (inactive).
The same measure, in the same setting: under `O=C(O)c1c(Br)c(Br)c(Br)c(Br)c1C(=O)Nc1ccccc1F` stands 20.2% (inactive); under `CCOC(=O)C(/C=N/C(=S)Nc1c(C)cccc1C)=C(/O)c1ccccc1`, -18.6% (inactive).
In the case of `Cc1ccc(NC(=O)CSc2nnc(Cc3ccccc3)o2)cc1`, the growth inhibition is -20.1% (inactive).
As to `CC(=O)Nc1ccc(Cc2ccc3[nH]c(=O)cc(C)c3c2)cc1`, the growth inhibition was 5.35% (inactive).
